According to PubChem BioAssay (NCI):
Compounds without any hit were thinned out: in the full panel of roughly 79,000, 15% have a hit. A number with no mark means an inactive call. The source made the active and inactive calls. No stated cut-off is given here; in the data, active means growth inhibition above about 70%; inactive means the rest. Where a SMILES comes first, the peptide text is derived from it. [ ]: non-standard residue; d: D form. Ac5c = NC1(C(=O)O)CCCC1

Experiments:
[1] = NCI Yeast Anticancer Drug Screen. Data for the rad50 strain (AID 155);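 further: 0% = growth of vehicle-only cultures of the same strain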; conditions: S. cerevisiae rad50 strain growth inhibition; at 50.0 µM; active compounds read high
In short: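 Cells are treated with compound, grown, and their growth is then scored against vehicle-only cultures of the same repair-deficient yeast strain.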

[2] = NCI Yeast Anticancer Drug Screen. Data for the mec2-1 strain (AID 157); conditions: S. cerevisiae mec2-1 strain, at 50.0 µM, active compounds read high
In short: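 mec2-1 yeast strain, carrying an alteration in DNA damage repair or cell cycle control, was exposed to compounds; growth inhibition was measured relative to vehicle-treated controls.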

[3] = NCI Yeast Anticancer Drug Screen. Data for the sgs1 mgt1 strain (AID 161);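 further: 0% = growth of cultures given vehicle only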; conditions: S. cerevisiae sgs1 mgt1 strain, at 50.0 µM, active compounds read high
In short: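 Compounds are added to genetically altered yeast, and growth is compared with cultures given vehicle alone to give percent inhibition.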

[4] = NCI Yeast Anticancer Drug Screen. Data for the cln2 rad14 strain (AID 165);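 further: 0% = growth equal to vehicle treated cultures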; conditions: S. cerevisiae cln2 rad14 strain, at 50.0 µM, active compounds read high
In short: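 Yeast carrying cln2 and rad14 alterations (cell cycle control and DNA damage repair) were exposed to compounds. Growth inhibition was measured against vehicle-treated controls.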

[5] = NCI Yeast Anticancer Drug Screen. Data for the bub3 strain (AID 167); conditions: S. cerevisiae bub3 mutant strain, at 50.0 µM, active compounds read high
In short: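 Part of a panel of yeast mutants defective in DNA damage repair or cell cycle regulation. Each strain is grown with compound, and inhibition is calculated relative to solvent-treated cultures.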

[6] = NCI Yeast Anticancer Drug Screen. Data for the mlh1 rad18 strain (AID 175); conditions: S. cerevisiae mlh1 rad18 strain growth inhibition; at 50.0 µM; active compounds read high
In short: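 Growth inhibition of the yeast strain was measured after compound exposure and expressed relative to vehicle-treated controls. The strain carries defined defects in DNA damage repair.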

| SMILES | growth inhibition [1] | growth inhibition [2] | growth inhibition [3] | growth inhibition [4] | growth inhibition [5] | growth inhibition [6] |
| --- | --- | --- | --- | --- | --- | --- |
| CC(=O)Nc1cc(-c2ccccc2)cc(-c2ccccc2)c1 | 11.6% | 0.4% | -2.55% | 1.5% | 10.7% | 22.4% |
| CCOC(=O)C(C)(C(=O)OCC)c1c[n+]([O-])c2ccccc2c1[N+](=O)[O-] | 13.8% | -5.15% | 19.3% | -22.4% | -4.55% | 12.9% |
| CC12CC(=O)C3C(CCC4CC(OS(=O)(=O)O)CCC43C)C1CC1OC(=O)C=C12 (stereo unspecified) | 18.2% | -8.75% | -5.85% | 15.9% | -0.9% | 25.6% |
| C=C(C)COc1ccc(-c2ccccc2)cc1 | 24.5% | 7.35% | 8% | -4.95% | -3.85% | -3.2% |
| O=C(O)[C@@H]1[C@H](C(=O)O)[C@H](C(=O)O)C[C@@H]1C(=O)O | 6.2% | -33.9% | -24.9% | -1.85% | -69% | 20.1% |
| NC1CCCCC1NCCNC1CCCCC1N (stereo unspecified) | -3.15% | 9.35% | 16.4% | -12.9% | 42.4% | 10.8% |
| O=c1nc(NC(c2ccccc2)(c2ccccc2)c2ccccc2)ccn1CCCl | -5.35% | 4.55% | -1.5% | -23.9% | -20.9% | -9.7% |
| C=C1CCC(OC(C)=O)C2(C)C(OC(C)=O)CC3OC3(C)C2C(OC(C)=O)C2C(C)C(=O)OC2C1Cl (stereo unspecified) | 3.2% | -20.8% | 1.55% | 6.45% | 3% | 4.8% |
| CN(C)CCCN1CCC2(CCC(C(C)(C)C)CC2)CC1 | 40% | -16.1% | -0.3% | -19.1% | -31.2% | 49.8% |
| Oc1ccc(Cl)c2cccnc12 | 98.9% (active) | 99.5% (active) | 99.2% (active) | 97.8% (active) | 99.3% (active) | 97.7% (active) |
| N#CC1C(=O)NC(=S)NC1c1ccc2c(c1)CCC2 (stereo unspecified) | -12.9% | -6.7% | -22.9% | -18.8% | -7.15% | 4.1% |
| Cn1c(Cl)c(C=O)c(=O)n(C)c1=O | 17.8% | -4.7% | -5.95% | -0.45% | 7% | -2.55% |
| CCOC(=O)C(/C=C/c1cc(C)c(C)c(C)c1)(NC=O)C(=O)OCC | -3.25% | 2.55% | 9.6% | 5.75% | 12.1% | -1.3% |
| O=C(Nc1ccc(S(=O)(=O)N2CCCCC2)cc1)OC(c1ccccc1)c1ccccc1 | 38.3% | -6.6% | 27.4% | 15.9% | -11.7% | 6.05% |
| CCOC(=O)c1ccc[n+]([O-])c1 | -2.35% | -9.95% | -18.6% | -107% | -13.2% | -10.8% |
| C/C(=C\CNc1ncnc2c1ncn2C1CCCCO1)COP(=O)(O)O (stereo unspecified) | 19.6% | 6.4% | 19.6% | 22.2% | -4.8% | 27.9% |
| CCN(CC)c1ccc(N=Nc2ccc([N+](=O)[O-])cc2OC(=O)/C=C/c2ccccc2)c(OC(=O)/C=C/c2ccccc2)c1 | -17.6% | -47.9% | -12.9% | 5.6% | -32.5% | -22.8% |
| Cc1ccc(S(=O)(=O)NCc2cccc([N+](=O)[O-])c2)cc1 | 6.25% | -15.8% | -13.6% | 19% | 18.2% | 14.8% |
| NS(=O)(=O)c1ccc(NC(=O)Nc2ccccc2F)cc1 | -3.35% | -6.85% | -28.4% | -13.2% | 1.15% | 12.6% |
| COC(=O)C1(NC(=O)C(C)NC(=O)C(CCCCN)NC(=O)C(CC(C)C)NC(C)=O)CCCC1 (stereo unspecified) (Ac-LKA[Ac5c]-OMe; configuration not given here) | 3.1% | 4.7% | 13.8% | -6.25% | -7.8% | 8.05% |
| NC(CC1C=CCCC1)C(=O)O (stereo unspecified) | -26.4% | -16.1% | 1.85% | -52.3% | 7.1% | -4.3% |

| SMILES | growth inhibition [1] | growth inhibition [2] | growth inhibition [3] | growth inhibition [4] | growth inhibition [5] | growth inhibition [6] |
| --- | --- | --- | --- | --- | --- | --- |
| CCOC(=O)c1c(C)[nH]c(=S)c(C#N)c1-c1ccco1 | 17.7% | 6.15% | 10.8% | 4.4% | -3.35% | 28% |
| Cc1ccccc1N=Nc1c(C)nc(N)nc1-c1ccccc1 | 1% | 8.6% | 6.2% | -12.6% | -14.5% | 12.2% |
| Cc1[nH]c2ccc(-c3ccccc3)cc2c1CC(=O)O | 51.5% | -22.8% | 47.7% | -5.85% | 3.35% | 53.9% |
| C(=Nc1cnc2ccccc2c1)c1ccc2ccccc2n1 | -5.3% | -13.4% | -11.3% | -6.2% | -55.9% | -14.8% |
| C=CC12COC(=O)CC1CCC(=O)C2 (stereo unspecified) | 4.75% | -10.2% | -14.2% | -19.4% | 13.4% | -5.4% |
| O=C(CCCCCCCCC(=O)OCCCn1cc(C(=O)NC(=O)OCc2ccccc2)c(=O)[nH]c1=O)OCCCn1cc(C(=O)NC(=O)OCc2ccccc2)c(=O)[nH]c1=O | -28.6% | -41.7% | -25.6% | 1.7% | -24.2% | -36.8% |
| CCOc1ccc(C(=O)OC)cc1 | 31.1% | -3.45% | 31% | 16.8% | 38.8% | 23.7% |
| Cc1cc(N(CCC#N)CCC#N)ccc1/C=C\C(=O)Nc1ccccc1 | 19.3% | 16.3% | -10.8% | 10.2% | 36.7% | 4.55% |
| CC(C)(O)CCC(C)(C)O | 60.3% | -19.1% | 41.9% | -25.9% | 0.5% | 45.2% |
| CSCCC(NC(=O)OCc1ccccc1)P(=O)(O)c1ccccc1 (stereo unspecified) | -56% | -41.1% | -34% | 13.2% | 14.8% | -11% |
| CCOC(=O)C1=C(O)c2c(OC)ccc(OC)c2C(=O)C1=O | -23.6% | -43.5% | -22.2% | 3.65% | -16% | -30% |
| COc1ccc(-c2cc(O)cc(C)c2N)c(OC)c1OC | 17.1% | 14.6% | 17.4% | 7.9% | -3.45% | 17.4% |
| O=C1C=C(Nc2ccc(Cl)cc2Cl)c2ccccc2C1=O | 30.2% | 17.7% | 17.2% | 29% | 27.9% | 37.5% |
| Cn1c(=O)c(N=Nc2c(=O)n(C)c(=O)n3c2[nH]c2ccccc23)c2[nH]c3ccccc3n2c1=O | -2.1% | 17.1% | 7.4% | -27.4% | -10.7% | 12.2% |
| CCCC(C)C1CCC(=O)CC1 (stereo unspecified) | 5.85% | 0.3% | 0.75% | -4.3% | 1.95% | -0.2% |
| O=C1OC(=O)C2C1C1(Cl)CC2(Cl)C(Cl)=C1Cl (stereo unspecified) | -3.05% | -31.8% | 2% | -30.8% | -23.1% | -18.6% |
| Cn1c(=O)c(C(=O)NC(=O)OCc2ccccc2)cn(CCSCCOC(=O)NCCCCCCNC(=O)OCCSCCn2cc(C(=O)NC(=O)OCc3ccccc3)c(=O)n(C)c2=O)c1=O | -3.1% | -21.1% | -6.35% | -0.95% | -5.15% | -16.5% |
| CCOC(=O)/C(C)=C1\N=C(c2ccccc2)OC(=NC2CCCCC2)N1C1CCCCC1 | 9.95% | -4.8% | 0.3% | 17.9% | -4.55% | 8.1% |
| CCCCOP(=O)(OCCCC)C(c1ccccc1)(c1ccccc1)c1ccccc1 | 48.9% | 42.5% | 49.8% | 42.5% | 5.9% | 59.6% |
| C=CCc1cc(Br)ccc1O | 20.7% | 5.9% | -9.85% | 11.1% | -17.4% | 33.5% |
